Laboratory results reported in PubChem BioAssay (NCATS).
Several values for one entry are separate records, joined by “and”; a condition that tells them apart may be missing. Equal values may be shown once. Inconclusive results are not listed. Some structures have more than one record in an assay (separate samples or runs), and their calls can disagree. Activity calls are given as the source filed them. Calls follow the shape of the dose curve; as a rule, active = well fitted inhibition curve with a large enough effect; inconclusive = small, poorly fitted or top-dose-only effect; inactive = flat fitted curve, though single readings scatter.
% is scaled to controls: 0 for no effect and ±100 for the full control effect; potency is read from the fitted curve at half-maximal effect.

What follows are compounds tested on KB-3-1 (assay: Cytotoxic Profiling of Annotated Libraries Using Quantitative High-Throughput Screening (AID 1296008; also: nearly all actives have a fitted effect of over 60% in size)). Conditions: Five cell lines viability, CellTiter-Glo ATP luminescence, 48-72 h; max response: stronger effect = lower value.
From the text: Cell-based phenotypic screening is a commonly used approach to discover biological pathways, novel drug targets, chemical probes and high-quality hit-to-lead molecules. Many hits identified from high-throughput screening campaign are ruled out through a series of follow-up potency, selectivity/specificity, and cytotoxicity assays. Prioritization of molecules with little or no cytotoxicity for a more in-depth downstream evaluation influence the future direction of projects, so cytotoxicity profiling of the screening libraries at early stage is essential for increasing the likelihood of candidate success. […] For the annotated library, we also examined the primary targets and mechanistic pathways regularly associated with cell death. To our knowledge, this is the first study to use high-throughput screening to profile large libraries for cytotoxicity assessment in both normal and cancer cell lines. In summary, the results generated here constitutes a valuable resource for the scientific community and provides insight on identifying cytotoxic compounds with particular mechanisms of action, and prioritizing compounds with suitable cytotoxicity profile for further evaluation.
A pintool (Kalypsys) was used to transfer 23 nL of compound solution to the 1536-well assay plates. After 48 or 72 hr incubation at 37 degree Celsius, 5% CO2 and 95% humidity, 2.5 uL of CellTiter-Glo (Promega) was dispensed into each well using a dispenser (Aspect Automation, St. Paul, MN) with solenoid valves (Lee Valves, Westbrook CT). Plates were left at room temperature for 10 min before imaging the ATP-coupled luminescence using a ViewLux microplate imager (PerkinElmer, Waltham, MA).
For `NCCCCCC(=O)O`, the max response was 14.6% (inactive) and 4.29% (inactive). In the case of `COc1cc2c(c(OC)c1OC)-c1ccc(OC)c(=O)cc1[C@@H](NC(C)=O)CC2`, the Potency is reported as 23.1 nM (active) and 1 nM (active). For `CC12CC3CC(C)(C1)CC(N)(C3)C2`, the max response was 0.442% (inactive). With `CN1C(C(=O)Nc2ccccn2)=C(O)c2ccccc2S1(=O)=O` the max response was -1.54% (inactive) and -11.4% (inactive). For `C[C@](N)(Cc1ccc(O)c(O)c1)C(=O)O`, the max response was -5.5% (inactive) and -5.11% (inactive). In the case of `Cc1cn([C@H]2C=C[C@@H](CO)O2)c(=O)[nH]c1=O`, the outcome is reported as “inactive”. In the case of `CC1(C)O[C@H]2CC(=O)OC[C@]23[C@H]2CC[C@@]4(C)[C@H](c5ccoc5)OC(=O)[C@H]5O[C@]54[C@]2(C)C(=O)C[C@@H]13`, the outcome is reported as “inactive” and the max response is reported as -3.61% (inactive) and 0.55% (inactive). `CN(C)CCOC(c1ccccc1)c1ccccc1` was tested, and the outcome was “inactive” and the max response was 4.19% (inactive) and -2.75% (inactive). In the case of `Clc1ccccc1C(c1ccccc1)(c1ccccc1)n1ccnc1`, the max response is reported as -12.5% (inactive). In the case of `NCCS(=O)(=O)O`, the max response is reported as 9.43% (inactive). `CC1(CN2CCC(n3c(=O)[nH]c4ccccc43)CC2)OCc2ccccc2-n2cccc21` (stereo not given) was tested, and the max response was -2.15% (inactive) and -10% (inactive). `C[C@@H]1CC(=O)NN=C1c1ccc(NN=C(C#N)C#N)cc1` was tested, and the max response was -4.37% (inactive). For `Cc1cnc(C(=O)NCCc2ccc(S(=O)(=O)NC(=O)NC3CCCCC3)cc2)cn1`, the max response was -28.8% (inactive) and 2.82% (inactive). For `CCC1(C)CC(=O)NC1=O` (stereo not given), the max response was 7.96% (inactive) and 9.28% (inactive). In the case of `Fc1ccc([C@@H]2CCNC[C@H]2COc2ccc3c(c2)OCO3)cc1`, the max response is reported as -16.5% (inactive) and -9.57% (inactive). With `CCN1CCCC1CNC(=O)c1cc(S(=O)(=O)CC)c(N)cc1OC` (stereo not given) the max response was 8.59% (inactive). With `COc1cc2nc(N(C)CCCNC(=O)C3CCCO3)nc(N)c2cc1OC` (stereo not given) the max response was 9.19% (inactive) and 1.98% (inactive). In the case of `OCCN1CCN(CCCN2c3ccccc3Sc3ccc(C(F)(F)F)cc32)CC1`, the Potency is reported as 20.6 µM (active). For `CC(C)NCC(O)COc1ccc(CCOCC2CC2)cc1` (stereo not given), the max response was 1.84% (inactive). With `CC(C)NCC(O)c1ccc(O)c(O)c1` (stereo not given) the max response was 0.229% (inactive). For `Nc1nnc(-c2cccc(Cl)c2Cl)c(N)n1`, the max response was 6.78% (inactive) and 8.12% (inactive). With `CC(C)C(=O)Nc1ccc([N+](=O)[O-])c(C(F)(F)F)c1` the max response was -17.3% (inactive) and -13.1% (inactive). In the case of `CC#C[C@]1(O)CC[C@H]2[C@@H]3CCC4=CC(=O)CCC4=C3[C@@H](c3ccc(N(C)C)cc3)C[C@@]21C`, the max response is reported as -19.9% (inactive). For `CN(Cc1cnc2nc(N)nc(N)c2n1)c1ccc(C(=O)N[C@@H](CCC(=O)O)C(=O)O)cc1`, the Potency was 0.0372 µM (active). In the case of `Cc1ccccc1N1C(=O)c2cc(S(N)(=O)=O)c(Cl)cc2NC1C` (stereo not given), the max response is reported as 2.47% (inactive) and -15% (inactive) and -2.37% (inactive). For `O=c1[nH]cc(F)c(=O)[nH]1`, the max response was 22.7% (inactive) and -20.8% (inactive). With `O=C1Cc2cc(CCN3CCN(c4nsc5ccccc45)CC3)c(Cl)cc2N1` the max response was 2.45% (inactive) [middle of 4 runs]. With `Nc1nc2c(ncn2COC(CO)CO)c(=O)[nH]1` the max response was 5.82% (inactive). In the case of `CC[N+](CC)(CC)CCOc1cccc(OCC[N+](CC)(CC)CC)c1OCC[N+](CC)(CC)CC`, the max response is reported as -10.5% (inactive) and -5.4% (inactive). In the case of `O=c1c(-c2ccc(O)cc2)coc2cc(O)cc(O)c12`, the outcome is reported as “inactive” and the max response is reported as 32.1% (inactive). With `CCCNCC(O)COc1ccccc1C(=O)CCc1ccccc1` (stereo not given) the max response was -15.9% (inactive) and 1.74% (inactive). In the case of `Cn1cnc2c1c(=O)[nH]c(=O)n2C`, the Potency is reported as 20.9 µM (active) and the max response is reported as 6.57% (inactive). In the case of `Cn1ccc2cc3c(cc21)CCN3C(=O)Nc1cccnc1`, the max response is reported as 29.1% (inactive) and 8.13% (inactive). `CN1C2CCC1CC(OC(=O)C(CO)c1ccccc1)C2` (stereo not given) was tested, and the max response was 0.626% (inactive). With `NC(=O)OCC(COC(N)=O)c1ccccc1` the max response was -1.19% (inactive). With `Clc1ccc2c(c1)C(N1CCNCC1)=Nc1ccccc1O2` the max response was 6.74% (inactive) and 1.6% (inactive).
